# From article PMC11006913
# Positions count from the first letter of the chain named.
# Experiments:
# Assay in all cases: PBM; 200 nM protein, PBS
# Conditions in all cases: dsDNA, one strand shown
# [1] = molecular target: HOXB4 (Homo sapiens, UniProt P17483 148-234)
# [2] = molecular target: SHOX (Homo sapiens, UniProt O15266 103-189)
# [3] = molecular target: HOXB4 (Homo sapiens, UniProt P17483 148-234, V174I)
# [4] = molecular target: ALX1 (Homo sapiens, UniProt Q15699 118-204, L144V)
# [5] = molecular target: SHOX (Homo sapiens, UniProt O15266 103-189, R173C)
# [6] = molecular target: ALX1 (Homo sapiens, UniProt Q15699 118-204, L144R)
# [7] = molecular target: ALX1 (Homo sapiens, UniProt Q15699 118-204)
# [8] = molecular target: T1, VENTX (Homo sapiens, UniProt O95231 78-163, R121Q)
# T1 sequence: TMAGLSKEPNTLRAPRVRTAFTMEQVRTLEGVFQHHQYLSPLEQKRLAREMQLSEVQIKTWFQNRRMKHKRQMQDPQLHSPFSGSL
# [9] = molecular target: HOXB9 (Homo sapiens, UniProt P17482 171-250, T197M)
# [10] = molecular target: HOXA4 (Homo sapiens, UniProt Q00056 201-287, W262R)
# [11] = molecular target: HOXC9 (Homo sapiens, UniProt P31274 178-260, K195R)
# [12] = molecular target: T2, VENTX (Homo sapiens, UniProt O95231 78-163)
# T2 sequence: T1 sequence with Q44R
# [13] = molecular target: HOXA7 (Homo sapiens, UniProt P31268 116-202)
# [14] = molecular target: HOXC10 (Homo sapiens, UniProt Q9NYD6 254-340)
# [15] = molecular target: ALX4 (Homo sapiens, UniProt Q9H161 200-286)
# [16] = molecular target: T3, PAX4 (Homo sapiens, UniProt O43316 9-242, R200K)
# T3 sequence: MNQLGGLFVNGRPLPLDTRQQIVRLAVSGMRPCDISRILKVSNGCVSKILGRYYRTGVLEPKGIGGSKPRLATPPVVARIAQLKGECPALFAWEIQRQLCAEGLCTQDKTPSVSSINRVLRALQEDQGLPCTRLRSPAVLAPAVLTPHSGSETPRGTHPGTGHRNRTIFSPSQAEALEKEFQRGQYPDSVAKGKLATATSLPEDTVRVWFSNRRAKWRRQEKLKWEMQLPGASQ
# [17] = molecular target: T4, VENTX (Homo sapiens, UniProt O95231 78-163, Y115F)
# T4 sequence: T1 sequence with Y38F, Q44R
# [18] = molecular target: HOXB6 (Homo sapiens, UniProt P17509 132-218, K202E)
# [19] = molecular target: ALX4 (Homo sapiens, UniProt Q9H161 200-286, Q225E)
# [20] = molecular target: HOXA2 (Homo sapiens, UniProt O43364 129-215, R185T)
# [21] = molecular target: HOXA4 (Homo sapiens, UniProt Q00056 201-287, R217L)
# [22] = molecular target: HOXB9 (Homo sapiens, UniProt P17482 171-250)
# [23] = molecular target: HOXC9 (Homo sapiens, UniProt P31274 178-260)
# [24] = molecular target: ALX3 (Homo sapiens, UniProt O95076 139-225, N203Q)
# [25] = molecular target: HOXD13 (Homo sapiens, UniProt P35453 263-343, T313R)
# [26] = molecular target: HOXC9 (Homo sapiens, UniProt P31274 178-260, R193K)
# [27] = molecular target: HOXA2 (Homo sapiens, UniProt O43364 129-215, R185K)
# [28] = molecular target: HOXD13 (Homo sapiens, UniProt P35453 263-343)
# [29] = molecular target: HOXA4 (Homo sapiens, UniProt Q00056 201-287)
# [30] = molecular target: HOXC10 (Homo sapiens, UniProt Q9NYD6 254-340, K271E)
# [31] = molecular target: ALX3 (Homo sapiens, UniProt O95076 139-225)
# [32] = molecular target: PROP1 (Homo sapiens, UniProt O75360 56-141)
# [33] = molecular target: PROP1 (Homo sapiens, UniProt O75360 56-141, R99H)
# [34] = molecular target: VAX1 (Homo sapiens, UniProt Q5SQQ9 86-172)
# [35] = molecular target: ALX3 (Homo sapiens, UniProt O95076 139-225, L168Q)
# [36] = molecular target: HOXD13 (Homo sapiens, UniProt P35453 263-343, T313A)
# [37] = molecular target: HOXB9 (Homo sapiens, UniProt P17482 171-250, R186Q)
# [38] = molecular target: HOXC9 (Homo sapiens, UniProt P31274 178-260, R222W)
# [39] = molecular target: ALX3 (Homo sapiens, UniProt O95076 139-225, L168V)
# [40] = molecular target: PROP1 (Homo sapiens, UniProt O75360 56-141, F88S)
# [41] = molecular target: VAX1 (Homo sapiens, UniProt Q5SQQ9 86-172, T142I)
# [42] = molecular target: HOXA2 (Homo sapiens, UniProt O43364 129-215, Y150S)
# [43] = molecular target: HOXA7 (Homo sapiens, UniProt P31268 116-202, W177C)
# [44] = molecular target: HOXA4 (Homo sapiens, UniProt Q00056 201-287, W262F)
# [45] = molecular target: ALX3 (Homo sapiens, UniProt O95076 139-225, N203S)
# [46] = molecular target: HOXA2 (Homo sapiens, UniProt O43364 129-215)
# [47] = molecular target: VAX1 (Homo sapiens, UniProt Q5SQQ9 86-172, K157R)
# [48] = molecular target: HOXB6 (Homo sapiens, UniProt P17509 132-218)
# Chain of HOXB6 (Homo sapiens, UniProt P17509 132-218) (P17509 132-218): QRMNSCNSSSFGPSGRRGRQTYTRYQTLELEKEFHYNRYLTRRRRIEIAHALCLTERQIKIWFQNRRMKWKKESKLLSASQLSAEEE
# Chain of SHOX (Homo sapiens, UniProt O15266 103-189) (O15266 103-189): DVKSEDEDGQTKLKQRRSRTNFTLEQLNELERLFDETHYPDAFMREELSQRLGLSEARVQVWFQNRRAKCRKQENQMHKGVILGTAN
# Chain of ALX1 (Homo sapiens, UniProt Q15699 118-204, L144R) (Q15699 118-204 L144R): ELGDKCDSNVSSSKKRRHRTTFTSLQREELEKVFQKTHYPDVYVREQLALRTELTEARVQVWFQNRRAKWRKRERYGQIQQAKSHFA
# Chain of ALX1 (Homo sapiens, UniProt Q15699 118-204, L144V) (Q15699 118-204 L144V): as the sequence (Q15699 118-204 L144R) above, with R27V counted along it
# Chain of ALX1 (Homo sapiens, UniProt Q15699 118-204) (Q15699 118-204): as the sequence (Q15699 118-204 L144R) above, with R27L counted along it
# Chain of HOXB4 (Homo sapiens, UniProt P17483 148-234, V174I) (P17483 148-234 V174I): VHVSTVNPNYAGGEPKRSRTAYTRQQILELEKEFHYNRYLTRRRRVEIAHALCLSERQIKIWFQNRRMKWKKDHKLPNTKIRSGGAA
# Chain of HOXB4 (Homo sapiens, UniProt P17483 148-234) (P17483 148-234): as the sequence (P17483 148-234 V174I) above, with I27V counted along it
# Chain of SHOX (Homo sapiens, UniProt O15266 103-189, R173C) (O15266 103-189 R173C): as the sequence (O15266 103-189) above, with R71C counted along it
# Chain of ALX3 (Homo sapiens, UniProt O95076 139-225) (O95076 139-225): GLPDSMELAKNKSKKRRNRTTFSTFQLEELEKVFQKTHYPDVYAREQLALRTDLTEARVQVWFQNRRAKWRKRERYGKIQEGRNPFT
# Chain of PROP1 (Homo sapiens, UniProt O75360 56-141, F88S) (O75360 56-141 F88S): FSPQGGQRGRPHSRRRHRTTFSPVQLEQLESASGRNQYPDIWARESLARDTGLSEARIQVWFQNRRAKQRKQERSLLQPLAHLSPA
# Chain of HOXC9 (Homo sapiens, UniProt P31274 178-260, R222W) (P31274 178-260 R222W): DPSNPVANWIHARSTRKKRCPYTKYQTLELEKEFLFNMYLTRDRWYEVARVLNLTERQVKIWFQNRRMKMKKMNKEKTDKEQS
# Chain of HOXB9 (Homo sapiens, UniProt P17482 171-250) (P17482 171-250): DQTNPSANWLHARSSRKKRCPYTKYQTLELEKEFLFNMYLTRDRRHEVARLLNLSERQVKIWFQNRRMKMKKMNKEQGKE
# Chain of HOXC10 (Homo sapiens, UniProt Q9NYD6 254-340) (Q9NYD6 254-340): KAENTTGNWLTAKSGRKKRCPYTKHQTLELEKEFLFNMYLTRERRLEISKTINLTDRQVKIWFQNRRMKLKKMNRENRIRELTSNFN
# Chain of HOXD13 (Homo sapiens, UniProt P35453 263-343) (P35453 263-343): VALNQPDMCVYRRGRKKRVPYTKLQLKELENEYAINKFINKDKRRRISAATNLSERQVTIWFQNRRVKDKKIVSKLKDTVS
# Chain of HOXA2 (Homo sapiens, UniProt O43364 129-215) (O43364 129-215): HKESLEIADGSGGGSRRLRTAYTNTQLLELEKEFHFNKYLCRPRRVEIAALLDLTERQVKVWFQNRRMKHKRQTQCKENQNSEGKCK
# Chain of HOXA7 (Homo sapiens, UniProt P31268 116-202) (P31268 116-202): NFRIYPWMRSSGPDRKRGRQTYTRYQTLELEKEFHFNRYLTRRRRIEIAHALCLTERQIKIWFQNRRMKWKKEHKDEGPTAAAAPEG
# Chain of VAX1 (Homo sapiens, UniProt Q5SQQ9 86-172, T142I) (Q5SQQ9 86-172 T142I): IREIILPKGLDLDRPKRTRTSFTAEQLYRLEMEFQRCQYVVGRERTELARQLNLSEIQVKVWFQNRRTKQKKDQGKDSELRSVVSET
# Chain of HOXD13 (Homo sapiens, UniProt P35453 263-343, T313R) (P35453 263-343 T313R): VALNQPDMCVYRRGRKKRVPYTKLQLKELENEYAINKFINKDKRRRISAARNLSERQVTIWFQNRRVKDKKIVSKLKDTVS
# Chain of VAX1 (Homo sapiens, UniProt Q5SQQ9 86-172, K157R) (Q5SQQ9 86-172 K157R): as the sequence (Q5SQQ9 86-172 T142I) above, with I57T, K72R counted along it
# Chain of HOXB6 (Homo sapiens, UniProt P17509 132-218, K202E) (P17509 132-218 K202E): as the sequence (P17509 132-218) above, with K71E counted along it
# Chain of VAX1 (Homo sapiens, UniProt Q5SQQ9 86-172) (Q5SQQ9 86-172): as the sequence (Q5SQQ9 86-172 T142I) above, with I57T counted along it
# Chain of HOXA4 (Homo sapiens, UniProt Q00056 201-287, R217L) (Q00056 201-287 R217L): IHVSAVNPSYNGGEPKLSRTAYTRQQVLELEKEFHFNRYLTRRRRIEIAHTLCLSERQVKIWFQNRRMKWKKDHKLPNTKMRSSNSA
# Chain of ALX3 (Homo sapiens, UniProt O95076 139-225, L168V) (O95076 139-225 L168V): as the sequence (O95076 139-225) above, with L30V counted along it
# Chain of ALX4 (Homo sapiens, UniProt Q9H161 200-286) (Q9H161 200-286): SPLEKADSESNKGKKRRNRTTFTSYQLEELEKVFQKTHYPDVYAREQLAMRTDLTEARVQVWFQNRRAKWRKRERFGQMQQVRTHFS
# Chain of HOXB9 (Homo sapiens, UniProt P17482 171-250, R186Q) (P17482 171-250 R186Q): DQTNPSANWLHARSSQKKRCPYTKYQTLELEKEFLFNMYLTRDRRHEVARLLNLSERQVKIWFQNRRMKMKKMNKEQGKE
# Chain of PROP1 (Homo sapiens, UniProt O75360 56-141, R99H) (O75360 56-141 R99H): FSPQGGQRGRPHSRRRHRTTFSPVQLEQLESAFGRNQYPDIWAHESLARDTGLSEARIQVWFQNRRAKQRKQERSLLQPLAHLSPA
# Chain of HOXA2 (Homo sapiens, UniProt O43364 129-215, R185T) (O43364 129-215 R185T): as the sequence (O43364 129-215) above, with R57T counted along it
# Chain of HOXC9 (Homo sapiens, UniProt P31274 178-260, K195R) (P31274 178-260 K195R): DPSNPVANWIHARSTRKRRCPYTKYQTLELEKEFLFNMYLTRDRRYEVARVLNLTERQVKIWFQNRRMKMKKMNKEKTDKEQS
# Chain of ALX3 (Homo sapiens, UniProt O95076 139-225, N203Q) (O95076 139-225 N203Q): as the sequence (O95076 139-225) above, with N65Q counted along it
# Chain of HOXB9 (Homo sapiens, UniProt P17482 171-250, T197M) (P17482 171-250 T197M): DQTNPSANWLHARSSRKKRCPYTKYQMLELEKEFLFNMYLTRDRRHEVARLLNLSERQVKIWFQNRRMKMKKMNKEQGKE
# Chain of HOXC10 (Homo sapiens, UniProt Q9NYD6 254-340, K271E) (Q9NYD6 254-340 K271E): as the sequence (Q9NYD6 254-340) above, with K18E counted along it
# Chain of HOXC9 (Homo sapiens, UniProt P31274 178-260, R193K) (P31274 178-260 R193K): as the sequence (P31274 178-260 R222W) above, with R16K, W45R counted along it
# Chain of HOXA2 (Homo sapiens, UniProt O43364 129-215, R185K) (O43364 129-215 R185K): as the sequence (O43364 129-215) above, with R57K counted along it
# Chain of HOXD13 (Homo sapiens, UniProt P35453 263-343, T313A) (P35453 263-343 T313A): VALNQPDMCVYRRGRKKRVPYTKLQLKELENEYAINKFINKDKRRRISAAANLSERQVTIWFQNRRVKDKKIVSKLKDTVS
# Chain of HOXA4 (Homo sapiens, UniProt Q00056 201-287) (Q00056 201-287): as the sequence (Q00056 201-287 R217L) above, with L17R counted along it
# Chain of HOXC9 (Homo sapiens, UniProt P31274 178-260) (P31274 178-260): as the sequence (P31274 178-260 R222W) above, with W45R counted along it
# Chain of HOXA2 (Homo sapiens, UniProt O43364 129-215, Y150S) (O43364 129-215 Y150S): as the sequence (O43364 129-215) above, with Y22S counted along it
# Chain of HOXA7 (Homo sapiens, UniProt P31268 116-202, W177C) (P31268 116-202 W177C): as the sequence (P31268 116-202) above, with W62C counted along it
# Chain of ALX3 (Homo sapiens, UniProt O95076 139-225, N203S) (O95076 139-225 N203S): as the sequence (O95076 139-225) above, with N65S counted along it
# Chain of HOXA4 (Homo sapiens, UniProt Q00056 201-287, W262F) (Q00056 201-287 W262F): as the sequence (Q00056 201-287 R217L) above, with L17R, W62F counted along it
# Chain of ALX3 (Homo sapiens, UniProt O95076 139-225, L168Q) (O95076 139-225 L168Q): as the sequence (O95076 139-225) above, with L30Q counted along it
# Chain of PROP1 (Homo sapiens, UniProt O75360 56-141) (O75360 56-141): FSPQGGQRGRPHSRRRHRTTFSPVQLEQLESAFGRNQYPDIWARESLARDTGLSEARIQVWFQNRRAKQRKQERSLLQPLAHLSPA
# Chain of HOXA4 (Homo sapiens, UniProt Q00056 201-287, W262R) (Q00056 201-287 W262R): as the sequence (Q00056 201-287 R217L) above, with L17R, W62R counted along it
# Chain of ALX4 (Homo sapiens, UniProt Q9H161 200-286, Q225E) (Q9H161 200-286 Q225E): as the sequence (Q9H161 200-286) above, with Q26E counted along it
sequence,measurement,setting,value
CGCAGGCG,binding signal,[1],"7.74 upbm affinity estimate (log intensity, higher = more binding, comparable within an allelic series)"
same,binding signal,[2],"7.28 upbm affinity estimate (log intensity, higher = more binding, comparable within an allelic series)"
same,binding signal,[3],"7.65 upbm affinity estimate (log intensity, higher = more binding, comparable within an allelic series)"
same,binding signal,[4],"6.44 upbm affinity estimate (log intensity, higher = more binding, comparable within an allelic series)"
same,binding signal,[5],"7.07 upbm affinity estimate (log intensity, higher = more binding, comparable within an allelic series)"
same,binding signal,[6],"6.71 upbm affinity estimate (log intensity, higher = more binding, comparable within an allelic series)"
same,binding signal,[7],"6.49 upbm affinity estimate (log intensity, higher = more binding, comparable within an allelic series)"
CTCATTAA,binding signal,[1],"13.2 upbm affinity estimate (log intensity, higher = more binding, comparable within an allelic series)"
same,binding signal,[2],"11.5 upbm affinity estimate (log intensity, higher = more binding, comparable within an allelic series)"
same,binding signal,[8],"12 upbm affinity estimate (log intensity, higher = more binding, comparable within an allelic series)"
same,binding signal,[9],"10.1 upbm affinity estimate (log intensity, higher = more binding, comparable within an allelic series)"
same,binding signal,[10],"10.6 upbm affinity estimate (log intensity, higher = more binding, comparable within an allelic series)"
same,binding signal,[11],"12.5 upbm affinity estimate (log intensity, higher = more binding, comparable within an allelic series)"
same,binding signal,[12],"12.8 upbm affinity estimate (log intensity, higher = more binding, comparable within an allelic series)"
same,binding signal,[13],"11.5 upbm affinity estimate (log intensity, higher = more binding, comparable within an allelic series)"
same,binding signal,[14],"12.2 upbm affinity estimate (log intensity, higher = more binding, comparable within an allelic series)"
same,binding signal,[15],"13.6 upbm affinity estimate (log intensity, higher = more binding, comparable within an allelic series)"
same,binding signal,[16],"11.6 upbm affinity estimate (log intensity, higher = more binding, comparable within an allelic series)"
same,binding signal,[17],"12 upbm affinity estimate (log intensity, higher = more binding, comparable within an allelic series)"
same,binding signal,[18],"9.97 upbm affinity estimate (log intensity, higher = more binding, comparable within an allelic series)"
same,binding signal,[19],"12.6 upbm affinity estimate (log intensity, higher = more binding, comparable within an allelic series)"
same,binding signal,[20],"13.3 upbm affinity estimate (log intensity, higher = more binding, comparable within an allelic series)"
same,binding signal,[21],"12.5 upbm affinity estimate (log intensity, higher = more binding, comparable within an allelic series)"
same,binding signal,[22],"11.8 upbm affinity estimate (log intensity, higher = more binding, comparable within an allelic series)"
same,binding signal,[3],"13.9 upbm affinity estimate (log intensity, higher = more binding, comparable within an allelic series)"
same,binding signal,[23],"12.6 upbm affinity estimate (log intensity, higher = more binding, comparable within an allelic series)"
same,binding signal,[4],"11.5 upbm affinity estimate (log intensity, higher = more binding, comparable within an allelic series)"
same,binding signal,[24],"8.32 upbm affinity estimate (log intensity, higher = more binding, comparable within an allelic series)"
same,binding signal,[25],"10.7 upbm affinity estimate (log intensity, higher = more binding, comparable within an allelic series)"
same,binding signal,[5],"9.2 upbm affinity estimate (log intensity, higher = more binding, comparable within an allelic series)"
same,binding signal,[26],"12.5 upbm affinity estimate (log intensity, higher = more binding, comparable within an allelic series)"
same,binding signal,[27],"13.6 upbm affinity estimate (log intensity, higher = more binding, comparable within an allelic series)"
same,binding signal,[6],"11.2 upbm affinity estimate (log intensity, higher = more binding, comparable within an allelic series)"
same,binding signal,[28],"11.9 upbm affinity estimate (log intensity, higher = more binding, comparable within an allelic series)"
same,binding signal,[29],"14 upbm affinity estimate (log intensity, higher = more binding, comparable within an allelic series)"
same,binding signal,[30],"12 upbm affinity estimate (log intensity, higher = more binding, comparable within an allelic series)"
same,binding signal,[31],"12.3 upbm affinity estimate (log intensity, higher = more binding, comparable within an allelic series)"
same,binding signal,[32],"11 upbm affinity estimate (log intensity, higher = more binding, comparable within an allelic series)"
same,binding signal,[33],"10.6 upbm affinity estimate (log intensity, higher = more binding, comparable within an allelic series)"
same,binding signal,[34],"13.7 upbm affinity estimate (log intensity, higher = more binding, comparable within an allelic series)"
same,binding signal,[35],"10.1 upbm affinity estimate (log intensity, higher = more binding, comparable within an allelic series)"
same,binding signal,[36],"11.7 upbm affinity estimate (log intensity, higher = more binding, comparable within an allelic series)"
same,binding signal,[37],"11.5 upbm affinity estimate (log intensity, higher = more binding, comparable within an allelic series)"
same,binding signal,[38],"10.9 upbm affinity estimate (log intensity, higher = more binding, comparable within an allelic series)"
same,binding signal,[39],"9.58 upbm affinity estimate (log intensity, higher = more binding, comparable within an allelic series)"
same,binding signal,[40],"7.48 upbm affinity estimate (log intensity, higher = more binding, comparable within an allelic series)"
same,binding signal,[41],"13.5 upbm affinity estimate (log intensity, higher = more binding, comparable within an allelic series)"
same,binding signal,[42],"10.7 upbm affinity estimate (log intensity, higher = more binding, comparable within an allelic series)"
same,binding signal,[43],"8.81 upbm affinity estimate (log intensity, higher = more binding, comparable within an allelic series)"
same,binding signal,[7],"12 upbm affinity estimate (log intensity, higher = more binding, comparable within an allelic series)"
same,binding signal,[44],"12 upbm affinity estimate (log intensity, higher = more binding, comparable within an allelic series)"
same,binding signal,[45],"8.41 upbm affinity estimate (log intensity, higher = more binding, comparable within an allelic series)"
same,binding signal,[46],"12.9 upbm affinity estimate (log intensity, higher = more binding, comparable within an allelic series)"
same,binding signal,[47],"13.6 upbm affinity estimate (log intensity, higher = more binding, comparable within an allelic series)"
same,binding signal,[48],"11.9 upbm affinity estimate (log intensity, higher = more binding, comparable within an allelic series)"
